Assay results as given in PubChem BioAssay AID1347171 (National Center for Advancing Translational Sciences (NCATS), 2019).
Records with an inconclusive call do not appear. The source made the active and inactive calls. The call rests on the fitted dose curve; in most records, active means well fitted inhibition curve with a large enough effect; inconclusive means small, poorly fitted or top-dose-only effect; inactive means no such curve, though single readings can be large or run the other way.

assay: Orthogonal mCherry assay for qRT-PCR qHTS of selected Zika virus inhibitors; settings: Vero cells, ZIKV-mCherry infection imaging, 48-72 h; series mostly up to 32.6 µM
From the text: Description: Assay Submitters (PI): Avindra Nath, Ph.D., National Institute of Neurological Disorders and Stroke (NINDS), Bethesda, MD Radhakrishnan Padmanabhan, Ph.D., Georgetown University (GU), Washington D.C. Zika Virus causes congenital defects, including microcephaly and is associated with Guillain-Barre syndrome, eningoencephalitis and myelitis in infected adult. […] Using a target-based approach, we hope to establish a screening paradigm to uncover novel, cell-active NS2B-NS3 protease (Zika Virus) specific inhibitors from NCATS' collection of small molecules using qHTS. […] Four assay panel was created to identify potential Zika Virus inhibitors. Namely, (1) GU unlinked NS2B-NS3 AMC tagged protease qHTS, (2) GU unlinked NS2B-NS3 Rhodamine tagged protease qHTS, (3) NINDS linked NS2B-NS3 AMC tagged protease qHTS, (4) NINDS linked NS2B-NS3 Rhodamine tagged protease qHTS. Inhibitors of the Zika virus primary screens are confirmed using qRT-PCR secondary assays, mCherry orthogonal assay, and Vero cells viability counterscreen. Early Translation Branch (ETB) National Center for Advancing Translational Sciences (NCATS), Rockville, MD National Institute of Health (NIH), Bethesda, Maryland
384 well ZIKV-mCherry Assay: We have developed a new orthogonal imaging assay in 384-well plate format, which uses recombinant virus ZIKV-mCherry in Vero cells. Briefly, 30 microL of Vero cells derived from a green monkey cell line, were dispensed by Multidrop Dispenser into a clear solid bottom black 384 well plate (ultracarrier, Perkin Elmer LifeSciences) at a concentration of 5,000 cells per well. The plate was incubated overnight in a CO2 incubator at 37 degrees C. Compounds were delivered as a 126 nL DMSO solution by Kalypsys pintool transfer. Following compound transfer, 10 microL of ZIKV-mCherry was added at an MOI of 1 and incubated in a CO2 incubator for 48-72 hrs at 37 degrees C. After sufficient incubation of infected cells in test plates, 8 microL of 32% PFA was dispensed into assay plates to fix cells and incubated for 20 min at room temperature. Plates were washed 3 times with PBS using BioTek EL406 microplate washer/dispenser. After washing, 30 microL of PBS with 0.01% TX-100 containing Hoechst dye was dispensed into the each well of the plates for nuclear staining. 384-well plates were imaged on an automated, widefield high content imager (INCell 2200, GE Healthcare) using a 10x/0.45 NA lens and standard DAPI (nuclear stain) and mCherry (cy5) excitation and emission filters. The TIFFs were quantitated using the canned Multi Target Analysis protocol (GE Investigator Workstation software v3.7.2). Briefly, nuclei from the DAPI channel were identified using top hat segmentation and a sensitivity setting of 96 and minimum size area of 35 microm2. A recombinant Zika viral infection was monitored in the Cy5 channel (cells) using a 2 microm collar dilation from the nuclear bitmap. mCherry objects with an average nuclear RFU intensity above 450 (3 stdev above mean negative control wells) were considered "mcherry positive" and data was analyzed by percent infection rate.

Potency, inactive:
O=C1NC(=O)/C(=C/c2ccc3c(c2)OC(F)(F)O3)S1, CC(C)=CCc1c2c(c3occ(-c4ccc(O)c(O)c4)c(=O)c3c1O)C=CC(C)(C)O2, CC1(C)CCC(CN2CCN(c3ccc(C(=O)NS(=O)(=O)c4ccc(NCC5CCOCC5)c([N+](=O)[O-])c4)c(Oc4cnc5[nH]ccc5c4)c3)CC2)=C(c2ccc(Cl)cc2)C1, Nc1ccn([C@@H]2O[C@H](CO)[C@@H](O)C2(F)F)c(=O)n1, CC1=C(C(=O)OCc2ccccc2)C(c2ccc(-c3ccccc3)cc2)NC(=O)N1CCCCCC(=O)O (centres undefined), Cc1cc2c(C(C)C)c(O)c(O)c(C=O)c2c(O)c1-c1c(C)cc2c(C(C)C)c(O)c(O)c(C=O)c2c1O, COc1c(C)c2c(c(O)c1C/C=C(\C)CCC(=O)O)C(=O)OC2, Cc1cc(NC(=O)c2ccc(Cl)c(Cl)c2)ccc1-c1cc2ccccc2oc1=O, Cc1cc(C(C#N)c2ccc(Cl)cc2)c(Cl)cc1NC(=O)c1cc(I)cc(I)c1O (centres undefined), COc1ccc(NS(=O)(=O)c2ccc(NS(=O)(=O)c3ccc4c(c3)OCCO4)cc2)cc1, CC[C@H](C)[C@H]1O[C@]2(CC[C@@H]1C)C[C@@H]1C[C@@H](C/C=C(\C)[C@@H](O[C@H]3C[C@H](OC)[C@@H](O[C@H]4C[C@H](OC)[C@@H](O)[C@H](C)O4)[C@H](C)O3)[C@@H](C)/C=C/C=C3\CO[C@@H]4[C@H](O)C(C)=C[C@@H](C(=O)O1)[C@]34O)O2, Oc1cc2ccccc2c2ccccc12, COc1cc2c(c(O)c1OC/C=C(\C)CC/C=C(/C)CCC=C(C)C)CN(C(CCC(=O)O)C(=O)O)C2=O (centres undefined), Cc1ccc(-n2[nH]c(C)c(N=Nc3cccc(-c4cccc(C(=O)O)c4)c3O)c2=O)cc1C, O=C(Nc1ccc([N+](=O)[O-])cc1Cl)c1cc(Cl)ccc1O, CC(C)c1ccc2c(c1)c(SC(C)(C)C)c(CC(C)(C)C(=O)O)n2Cc1ccc(Cl)cc1, CC(C)c1cc(C(C)C)c(CC(=O)NS(=O)(=O)Oc2c(C(C)C)cccc2C(C)C)c(C(C)C)c1, N#CC1C(=O)Nc2scc(-c3ccc(-c4ccccc4O)cc3)c2C1=O (centres undefined)

Potency, active:
COc1cccc(-n2nc(C(=O)O)cc2-c2ccc(C3CCCCC3)c(Cl)c2)c1 25.1 µM, Oc1cccc(-c2c3nc(c(-c4cccc(O)c4)c4ccc([nH]4)c(-c4cccc(O)c4)c4nc(c(-c5cccc(O)c5)c5ccc2[nH]5)CC4)C=C3)c1 7.08 µM, CC(C)c1onc(-c2c(Cl)cccc2Cl)c1COc1ccc(/C=C/c2cccc(C(=O)O)c2)c(Cl)c1 25.1 µM, Nc1ncnc2c([C@@H]3N[C@H](CO)[C@@H](O)[C@H]3O)c[nH]c12 14.1 µM, Cc1cccc(C)c1NS(=O)(=O)c1ccc(NS(=O)(=O)c2ccc3c(c2)OCCO3)cc1 3.55 µM, CN(Cc1ccc(C(=O)O)cc1)c1ccc(OCc2c(-c3c(Cl)cccc3Cl)noc2C2CC2)nc1C(F)(F)F 14.1 µM
